Values without a mark were called inactive. For some assays here: Results with a measured potency or affinity are listed apart. Activity calls are given as the source filed them. Unless noted, the rule behind the calls is not given here.
Experiments:
[1] = antimalarial activity against Dd2 strain (AID 2302;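 active = growth inhibition above 50% at the single 2 µM test dose, taken to imply half-maximal potency below 2 µM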;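 note: 0% = DMSO untreated growth and 100% = chloroquine plus artemisinin killed control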); details: P. falciparum Dd2 in RBCs, LDH growth readout, 72 h; at 2 µM; active compounds read high
[2] = HepG2 cytotoxicity, primary screen, cytotoxicity control for P. falciparum antimalarial project, cell-based, ATP luminescence (AID 2303;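 active = inhibition above 50%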;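 note: 0% = DMSO wells and 100% = digitonin-killed cells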); details: HepG2 viability, 24-48 h, at 10 µM, active compounds read high
[3] = target: L-lactate dehydrogenase (Plasmodium falciparum (isolate CDC / Honduras)) (UniProt Q27743); experiment: PfLDH activity inhibition – cell lysate, 3D7 strain, counter-screen for P. falciparum growth inhibition project (AID 2304);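 note: 0% = vehicle and 100% = reference inhibitor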; details: P. falciparum 3D7 crude extract, LDH APAD/NBT absorbance; at 2 µM; active compounds read high
[4] = inhibition of 3D7 malaria parasite growth – strain 3D7 (AID 2306);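 note: 0% = DMSO wells and 100% = chloroquine plus artemisinin control wells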; details: P. falciparum 3D7 erythrocytic growth, LDH absorbance, 72 h; at 2 µM; active compounds read high
[5] = target: Calcium-dependent protein kinase 1 (Plasmodium falciparum (isolate 3D7)) (UniProt P62344); experiment: PfCDPK1 kinase inhibitors, biochemical, TCAMS library (AID 1159585; cut-off not given, nearly all actives have IC50 up to about 0.98 µM;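 note: inhibitors leave more ATP so luminescence rises with inhibition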); details: recombinant PfCDPK1, Kinase-Glo ATP depletion luminescence
[6] = target: Plasmodium falciparum protein kinase 6 (PK6, PF3D7_1337100) (UniProt Q8IDW1); experiment: PfPK6 kinase inhibitors, biochemical, TCAMS library (AID 1159586); details: recombinant PfPK6, Kinase-Glo ATP depletion luminescence
[7] = target: Protein kinase 7 (PK7), Plasmodium falciparum 3D7 (PF3D7_0213400) (UniProt Q7YTF7); experiment: inhibition of Plasmodium PK7 catalytic activity – biochemical, TCAMS antimalarial set, Kinase-Glo luminescence (AID 1159587); details: recombinant PfPK7, Kinase-Glo ATP depletion luminescence
[8] = target: Calcium-dependent protein kinase 4 (Plasmodium falciparum (isolate 3D7)) (UniProt Q8IBS5); experiment: PfCDPK4 kinase inhibitors, biochemical, TCAMS library (AID 1159588; cut-off not given, nearly all actives have IC50 up to about 0.91 µM); details: recombinant PfCDPK4, Kinase-Glo ATP depletion luminescence
Sequence of Calcium-dependent protein kinase 4 (Plasmodium falciparum (isolate 3D7)) (Q8IBS5 whole entry, looked up): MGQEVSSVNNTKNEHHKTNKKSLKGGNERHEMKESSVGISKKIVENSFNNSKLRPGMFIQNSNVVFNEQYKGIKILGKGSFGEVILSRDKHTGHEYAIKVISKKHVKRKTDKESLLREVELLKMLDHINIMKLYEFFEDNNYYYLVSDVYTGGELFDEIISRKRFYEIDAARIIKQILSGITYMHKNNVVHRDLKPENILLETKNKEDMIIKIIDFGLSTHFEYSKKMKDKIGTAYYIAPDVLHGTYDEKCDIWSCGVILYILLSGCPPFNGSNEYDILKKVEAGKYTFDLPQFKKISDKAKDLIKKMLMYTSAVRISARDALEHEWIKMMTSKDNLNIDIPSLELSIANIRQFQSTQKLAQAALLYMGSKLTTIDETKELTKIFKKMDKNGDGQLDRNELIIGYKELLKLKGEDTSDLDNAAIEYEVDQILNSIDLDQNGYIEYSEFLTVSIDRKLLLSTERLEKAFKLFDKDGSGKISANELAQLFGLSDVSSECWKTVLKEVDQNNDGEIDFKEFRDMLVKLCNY

Sequence of Calcium-dependent protein kinase 1 (Plasmodium falciparum (isolate 3D7)) (P62344 whole entry, looked up): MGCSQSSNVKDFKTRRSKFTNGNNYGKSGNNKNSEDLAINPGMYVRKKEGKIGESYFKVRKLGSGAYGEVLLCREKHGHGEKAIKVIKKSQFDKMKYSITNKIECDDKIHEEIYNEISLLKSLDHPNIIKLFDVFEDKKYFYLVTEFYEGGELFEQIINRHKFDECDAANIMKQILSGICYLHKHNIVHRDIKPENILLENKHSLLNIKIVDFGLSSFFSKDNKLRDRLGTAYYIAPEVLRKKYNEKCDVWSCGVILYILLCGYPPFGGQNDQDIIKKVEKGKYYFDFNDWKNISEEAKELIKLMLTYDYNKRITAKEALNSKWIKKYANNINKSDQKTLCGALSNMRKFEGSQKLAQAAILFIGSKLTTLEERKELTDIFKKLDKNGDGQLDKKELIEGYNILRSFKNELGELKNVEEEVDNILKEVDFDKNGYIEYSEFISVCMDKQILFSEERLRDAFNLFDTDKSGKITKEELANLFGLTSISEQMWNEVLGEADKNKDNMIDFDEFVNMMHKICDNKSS
Sequence of Plasmodium falciparum protein kinase 6 (PK6, PF3D7_1337100) (Q8IDW1 1-305): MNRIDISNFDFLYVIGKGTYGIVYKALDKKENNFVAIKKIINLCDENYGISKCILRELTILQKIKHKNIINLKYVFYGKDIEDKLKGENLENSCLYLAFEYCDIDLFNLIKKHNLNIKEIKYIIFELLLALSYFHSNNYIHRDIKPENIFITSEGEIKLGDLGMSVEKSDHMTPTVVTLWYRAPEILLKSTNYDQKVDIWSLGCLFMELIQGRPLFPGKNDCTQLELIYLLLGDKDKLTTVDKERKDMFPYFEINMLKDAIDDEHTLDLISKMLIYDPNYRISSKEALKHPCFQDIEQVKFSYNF
Sequence of L-lactate dehydrogenase (Plasmodium falciparum (isolate CDC / Honduras)) (Q27743 whole entry, looked up): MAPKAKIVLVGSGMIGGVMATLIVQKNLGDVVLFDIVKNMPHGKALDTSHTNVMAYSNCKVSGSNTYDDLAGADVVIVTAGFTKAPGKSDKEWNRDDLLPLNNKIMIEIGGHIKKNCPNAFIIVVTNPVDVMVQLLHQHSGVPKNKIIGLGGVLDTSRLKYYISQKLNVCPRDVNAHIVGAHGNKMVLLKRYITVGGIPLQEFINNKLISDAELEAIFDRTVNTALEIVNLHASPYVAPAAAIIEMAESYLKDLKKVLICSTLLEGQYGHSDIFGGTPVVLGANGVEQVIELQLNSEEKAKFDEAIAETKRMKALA
Sequence of Protein kinase 7 (PK7), Plasmodium falciparum 3D7 (PF3D7_0213400) (Q7YTF7 1-343): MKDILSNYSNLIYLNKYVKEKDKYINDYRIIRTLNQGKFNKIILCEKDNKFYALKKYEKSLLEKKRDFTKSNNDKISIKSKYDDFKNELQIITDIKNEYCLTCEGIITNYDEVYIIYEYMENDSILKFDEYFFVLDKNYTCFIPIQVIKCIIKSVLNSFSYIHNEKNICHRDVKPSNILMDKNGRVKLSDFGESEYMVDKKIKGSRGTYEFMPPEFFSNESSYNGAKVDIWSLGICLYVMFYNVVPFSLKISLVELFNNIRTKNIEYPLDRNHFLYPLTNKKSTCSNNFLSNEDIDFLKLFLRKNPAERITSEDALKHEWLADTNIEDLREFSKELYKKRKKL

SMILES | growth inhibition [1] | inhibition [2] | inhibition [3] | growth inhibition [4] | outcome [5] | outcome [6] | outcome [7] | outcome [8]
O=[N+]([O-])c1cccc(-c2ccc(C=NNc3cc(N4CCCC4)nc(N4CCCC4)n3)o2)c1 | 67% (active) | -6% | 0% | 100% (active) | inactive | inactive | inactive | inactive
Cc1cc(N(C)C2CCN(C)C2)nc(Nc2ccc(Cl)cc2)n1 (stereo unspecified) | 88% (active) | 8% | 0% | 100% (active) | inactive | inactive | inactive | inactive
Clc1ccc(CNc2nc(NCCc3cnc[nH]3)nc(Nc3ccc4c(c3)OCO4)n2)cc1 | 6% | 8% | -2% | 84% (active) | inactive | inactive | inactive | inactive
COc1c(C2CCN(CCCCNC(=O)c3cc(-c4ccc(Cl)cc4)oc3C)CC2)ccc2c1CCCC2 | 27% | 93% (active) | 2% | 97% (active) | inactive | inactive | inactive | inactive
COc1ccc(-c2nc(NC(=O)Cc3ccc(OC)c(OC)c3)sc2C)cc1 | 22% | 33% | -2% | 93% (active) | inactive | inactive | inactive | inactive
CC(=O)Nc1cccc(CNCc2ccc(-c3cnc(N4CCCC(C)(C)C4)nc3)cc2)c1 | 75% (active) | 10% | 0% | 93% (active) | inactive | inactive | inactive | inactive
O=S(=O)(Nc1cc2c(cc1OCc1ccccc1)CCN(C1CCC1)CC2)c1ccc(-c2ccc(Cl)cc2)cc1 | 12% | 18% | 0% | 92% (active) | inactive | inactive | inactive | inactive
COc1ccc(C(=O)Nc2ccc3nc(N4CCCCC4)cc(C)c3c2)cc1OC | 7% | 15% | 3% | 92% (active) | inactive | inactive | inactive | inactive
COc1ccc(NC(=O)N2CCCN(CCCCCNC(=O)/C=C/c3ccc(C(F)(F)F)cc3)CC2)cc1Cl | -5% | 21% | 4% | 93% (active) | inactive | inactive | inactive | inactive
CC(C)(C)c1ccc(-c2csc(NC(=O)CC(c3ccccc3)c3ccccc3)n2)cc1 | 64% (active) | 3% | -6% | 86% (active) | inactive | inactive | inactive | inactive
Cc1ccc2nc(C)cc(Nc3ccccc3O)c2c1 | 6% | 0% | -3% | 96% (active) | inactive | inactive | inactive | inactive
CC(=O)Nc1nc(C(=O)Nc2ccc(-c3ccc(-c4nc5ccccc5[nH]4)cc3)cc2)cs1 | 53% (active) | 38% | -5% | 100% (active) | inactive | inactive | inactive | inactive
O=C(Nc1cccc(CN2CCCN(Cc3cccc(O)c3)CC2)c1)c1ccc(Cl)c(Cl)c1 | 79% (active) | 25% | 2% | 102% (active) | inactive | inactive | inactive | inactive
O=C(Nc1ccc(OC2CCN(Cc3ccco3)CC2)c(Cl)c1)c1ccc2ncccc2c1 | 40% | -5% | -4% | 97% (active) | inactive | inactive | inactive | inactive
COc1cc(Nc2ccnc3ccc(C(C)(C)C)cc23)cc(OC)c1OC | 80% (active) | 12% | 1% | 100% (active) | inactive | inactive | inactive | inactive
O=C(Nc1ccc2c(c1)CCC2)c1cccc(N2CCN(c3ccncc3)CC2)c1 | 22% | 35% | -2% | 92% (active) | inactive | inactive | inactive | inactive
Cc1cn(CC(=O)Nc2cccc(-c3cccc(-c4nc5c(C)cccc5[nH]4)c3)c2)c(=O)[nH]c1=O | 100% (active) | 2% | 5% | 100% (active) | inactive | inactive | inactive | inactive
Nc1ncc(-c2ccsc2)c2ccc(-c3cnc[nH]3)cc12 | 70% (active) | 31% | -7% | 100% (active) | inactive | inactive | inactive | inactive
O=C(NCCCCN1CCC(c2c[nH]c3ccccc23)CC1)c1ccc(-c2ccc(C(F)(F)F)cc2)cc1 | 22% | 34% | -1% | 98% (active) | inactive | inactive | inactive | inactive

SMILES | growth inhibition [1] | inhibition [2] | inhibition [3] | growth inhibition [4] | outcome [5] | outcome [6] | outcome [7] | outcome [8]
Cc1cc(Br)cnc1CCCCNc1cc(=O)c2ccccc2[nH]1 | 64% (active) | -1% | -1% | 91% (active) | inactive | inactive | inactive | inactive
O=C(c1cccc(-c2ccc(-c3nc4ccc(F)cc4[nH]3)s2)c1)N1CCCCC1CN1CCC(O)C1 (stereo unspecified) | 85% (active) | 23% | 2% | 101% (active) | inactive | inactive | inactive | inactive
COc1ccc2c(NN=Cc3cccc(C)n3)ccnc2c1 | 51% (active) | -12% | 3% | 96% (active) | inactive | inactive | inactive | inactive
O=C(Nc1ccc(C(F)(F)F)cc1)c1cccc(S(=O)(=O)NCC2CCCN(CC3CCCCC3)C2)c1 (stereo unspecified) | 4% | 27% | 0% | 97% (active) | inactive | inactive | inactive | inactive
CNc1ccc(CNCc2ccc(-c3ccc(-c4nc5c(C)cccc5[nH]4)cc3)cc2)cc1 | 92% (active) | 35% | -8% | 100% (active) | inactive | inactive | inactive | inactive
Cc1cc(NC(=O)CCCN2CCN(c3cccc(Cl)c3Cl)CC2)ccc1N1CCN(C(C)C)CC1 | 53% (active) | 86% (active) | -1% | 102% (active) | inactive | inactive | inactive | inactive
Cc1cccc2[nH]c(-c3ccc(-c4cccc(NC(=O)Nc5cccc(C#N)c5)c4)cc3)nc12 | 86% (active) | 25% | 7% | 102% (active) | inactive | inactive | inactive | inactive
CCCCCCN1CCCN(Cc2ccc(C(=O)Nc3cccc(CC)c3)cc2)CC1 | 54% (active) | 31% | -3% | 85% (active) | inactive | inactive | inactive | inactive
COc1ccc(CCc2ccc(-c3c(C)[nH]c(C)c(Cl)c3=O)cc2)cc1OC | 97% (active) | -5% | -7% | 99% (active) | inactive | inactive | inactive | inactive
COc1ccc(CNC2Cc3ccccc3C2)cc1-c1ccc(OC)c(S(=O)(=O)NCCN2CCCC2)c1 | 97% (active) | 31% | -9% | 101% (active) | inactive | inactive | inactive | inactive
COc1ccccc1/C=C/C(=O)N(C)C1CCN(CCCCCNC(=O)/C=C/c2ccc(Cl)c(Cl)c2)CC1 | 63% (active) | 71% (active) | -3% | 83% (active) | inactive | inactive | inactive | inactive
Cc1cc(NC(=O)c2ccc(-c3ccccc3)cc2)no1 | 57% (active) | 5% | 0% | 83% (active) | inactive | inactive | inactive | inactive
COc1ccc(CNCCc2cccs2)cc1-c1ccc(OC)c(S(=O)(=O)NCCN2CCCC2)c1 | 19% | 16% | 1% | 96% (active) | inactive | inactive | inactive | inactive
O=C(/C=C/c1ccc(Cl)c(Cl)c1)NCCCCCN1CCC(C(=O)Nc2cccc(Cl)c2)CC1 | -2% | 48% | -3% | 100% (active) | inactive | inactive | inactive | inactive
CC(C)c1ccc2oc(-c3ccc(NC(=O)c4ccc([N+](=O)[O-])o4)cc3)nc2c1 | 95% (active) | 99% (active) | 6% | 100% (active) | inactive | inactive | inactive | inactive
COc1ccc(CCNCc2cc3c(C(C)(C)C)nn(-c4ccc(Cl)cc4)c3[nH]c2=O)cc1OC | 99% (active) | 13% | 5% | 100% (active) | inactive | inactive | inactive | inactive
COc1ccc(CC(=O)NC2CCN(c3ccnc4cc(Cl)ccc34)C2)cc1 (stereo unspecified) | 88% (active) | -1% | -8% | 101% (active) | inactive | inactive | inactive | inactive
COc1ccc(NC(=O)c2ccc(-c3nc(-c4cccc(C(F)(F)F)c4)cs3)cc2)cc1N1CCN(C)CC1 | 59% (active) | 29% | 6% | 98% (active) | inactive | inactive | inactive | inactive
